# PubChem BioAssay AID453 (PCMD, 2006)
# Among all 63,000 compounds or so, about 75 (0.1%) were called active. This is one part of a sample in which actives are shown more often than they occur. Cut-off read from the data, not from the text of the source: active = inhibition above about 21%; inactive = the rest.
# Target: Cathepsin B (Homo sapiens) (UniProt P07858)
# Assay: blockers of cathepsin B proteolysis – biochemical, fluorogenic substrate, primary screen (AID 453);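 note: 0% = enzyme with no compound and 100% = no enzyme blank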
# Details: purified cathepsin B, fluorescence, active compounds read high,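 tested at 10 µM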
row,Structure (SMILES),inhibition
1,C=CCn1c(COc2cccc3cccnc23)nnc1SCC(=O)OC,6.46% (inactive)
2,CCCCCC(=O)Nc1ccc2oc(-c3ccncc3)nc2c1,-2.27% (inactive)
3,CCC(=O)c1ccc(OCC(O)CN2CC(C)OC(C)C2)cc1 (stereo unspecified),1.68% (inactive)
4,COc1cccc(-c2nnc(NC(=O)c3ccc(S(=O)(=O)N(CC(C)C)CC(C)C)cc3)o2)c1,3.9% (inactive)
5,C=CCOc1ccc(/C=N/n2cncn2)cc1OC,1.3% (inactive)
6,Cc1ccc(-n2c(N)c(C(=O)N3CCOCC3)sc2=S)c(C)c1,-2.06% (inactive)
7,COc1ccc(C2CC(c3ccccc3)Nc3ncnn32)cc1 (stereo unspecified),7.13% (inactive)
8,Cc1nnc(SCC(=O)N(C(C)C)C(C)C)nc1C,3.33% (inactive)
9,Nc1nonc1-c1noc(-c2ccc(Br)o2)n1,25% (active)
10,COc1cc(C2C(C(=O)c3sc(C)nc3C)=C(O)C(=O)N2CCN(C)C)cc(OC)c1OC (stereo unspecified),4.44% (inactive)
11,CCc1nc(Nc2ccc3nccnc3c2)c2oc3ccccc3c2n1,-2.31% (inactive)
12,CCOC(=O)c1c(NC(=O)CSc2nnc(Cc3csc(N)n3)n2C)sc(C)c1C,1.53% (inactive)
13,Cc1onc(-c2ccccc2)c1C(=O)N1CCOCC1,6.53% (inactive)
14,Cn1c2c(c(=O)n(C)c1=O)CN(Cc1ccco1)CN2,2.04% (inactive)
15,O=C(CCSc1ccccc1)NCCSc1ccccn1,5.87% (inactive)
16,COc1ccc(-c2nnc(SCC(=O)c3ccco3)n2-c2ccccc2)cc1,0.87% (inactive)
17,O=C(O)C1CCCCC1C(=O)Nc1ccc(Cl)cc1 (stereo unspecified),-2.32% (inactive)
18,O=C(CSc1nnnn1C1CCCC1)Nc1ccc2c(c1)OCCO2,-2.88% (inactive)
19,O=C(NCc1ccccn1)c1cnc2sccn2c1=O,-2.74% (inactive)
20,CCOC(=O)c1c(C)nc(-c2ccccc2)nc1NC(=O)C(C)C,-1.86% (inactive)
21,COc1ccc(NC2CC(=O)N(C)C2=O)cc1 (stereo unspecified),-3.47% (inactive)
22,CCOC(=O)N1CCC(Nc2c(NCCCN3CCN(c4ccc(OC)cc4)CC3)c(=O)c2=O)CC1,4.27% (inactive)
23,COCCn1c(-c2ccc(OC)c(OC)c2)nc2ccccc21,4.56% (inactive)
24,Nc1nonc1-c1nc2ccccc2n1Cc1ccc(F)cc1,73.1% (active)
25,CCC(c1nnnn1C1CCCC1)N1CCN(C(=O)c2ccco2)CC1 (stereo unspecified),4.25% (inactive)
26,O=C(CN1CCOc2ccccc21)N1CCC(Cc2ccccc2)CC1,0.85% (inactive)
